Reference: the supplement of paper PMC11732987, “Enantioselective OTUD7B fragment discovery through chemoproteomics screening and high-throughput optimisation” (Communications Chemistry, 2025)

Legend:
Experiment in all cases: log2 ratio of Biotin-Ahx-Ub-VS probe labelling (fragment/DMSO); higher = less target engagement (more negative = stronger competition), active = hit call of the paper (q ≤ 0.05, log2 ratio ≤ -1)
Settings in all cases: compound concentration: 200 uM; treatment time: 3 h
USP19 = target: T1, USP19 (UniProt O94966)
T1 sequence (whole entry): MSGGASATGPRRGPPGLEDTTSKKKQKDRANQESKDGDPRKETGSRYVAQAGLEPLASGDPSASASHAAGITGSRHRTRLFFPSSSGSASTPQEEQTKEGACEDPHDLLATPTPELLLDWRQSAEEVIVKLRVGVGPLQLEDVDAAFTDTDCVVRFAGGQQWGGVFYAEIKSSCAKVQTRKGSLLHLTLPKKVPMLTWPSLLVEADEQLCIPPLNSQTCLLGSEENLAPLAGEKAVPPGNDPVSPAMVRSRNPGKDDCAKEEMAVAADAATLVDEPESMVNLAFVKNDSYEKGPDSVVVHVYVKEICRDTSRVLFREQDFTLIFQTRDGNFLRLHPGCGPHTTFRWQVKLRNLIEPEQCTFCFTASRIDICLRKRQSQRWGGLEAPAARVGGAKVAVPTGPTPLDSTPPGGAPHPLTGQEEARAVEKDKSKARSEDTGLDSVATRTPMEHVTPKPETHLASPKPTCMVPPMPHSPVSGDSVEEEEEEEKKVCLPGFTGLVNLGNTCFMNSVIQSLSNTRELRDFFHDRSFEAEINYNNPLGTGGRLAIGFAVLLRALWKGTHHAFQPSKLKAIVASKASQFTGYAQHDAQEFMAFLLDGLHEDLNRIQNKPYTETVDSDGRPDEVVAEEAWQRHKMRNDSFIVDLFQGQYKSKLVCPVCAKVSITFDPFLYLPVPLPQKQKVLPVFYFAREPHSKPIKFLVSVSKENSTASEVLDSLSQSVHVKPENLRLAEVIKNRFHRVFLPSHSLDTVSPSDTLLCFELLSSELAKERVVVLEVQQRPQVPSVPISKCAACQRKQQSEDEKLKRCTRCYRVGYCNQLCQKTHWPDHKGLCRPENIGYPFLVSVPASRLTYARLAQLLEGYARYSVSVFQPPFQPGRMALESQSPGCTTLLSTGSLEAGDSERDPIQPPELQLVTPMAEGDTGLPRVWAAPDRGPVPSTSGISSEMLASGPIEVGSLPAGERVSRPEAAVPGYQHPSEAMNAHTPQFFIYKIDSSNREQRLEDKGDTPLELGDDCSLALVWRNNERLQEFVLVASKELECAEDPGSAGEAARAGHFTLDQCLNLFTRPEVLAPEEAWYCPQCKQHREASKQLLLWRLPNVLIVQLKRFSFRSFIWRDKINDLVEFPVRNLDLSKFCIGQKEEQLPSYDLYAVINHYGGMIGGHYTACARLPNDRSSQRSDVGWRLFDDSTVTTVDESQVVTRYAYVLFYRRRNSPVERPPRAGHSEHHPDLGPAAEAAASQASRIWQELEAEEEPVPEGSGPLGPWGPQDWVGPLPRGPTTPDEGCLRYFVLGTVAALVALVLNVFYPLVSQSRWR
How it was run: (§1)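 Each value is an average log2 ratio of fragment to vehicle, tested by unpaired t-test. The underlying Spectronaut label-free quantities were global-median-normalised, and only proteins with ≥2 unique peptides were included. Triplicate HEK293T lysate samples (495 µg) were exposed to fragment at 200 µM or vehicle for 3 h, then to Biotin-Ahx-Ub-VS at 0.5 µM final for 1 h, before NeutrAvidin enrichment of labelled DUBs, LysC and trypsin digestion, and diaPASEF LC-MS/MS.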

USP24 = USP24 (UniProt Q9UPU5)
How it was run: as §1

USP25 = target: T2, USP25 (UniProt Q9UHP3)
T2 sequence (whole entry): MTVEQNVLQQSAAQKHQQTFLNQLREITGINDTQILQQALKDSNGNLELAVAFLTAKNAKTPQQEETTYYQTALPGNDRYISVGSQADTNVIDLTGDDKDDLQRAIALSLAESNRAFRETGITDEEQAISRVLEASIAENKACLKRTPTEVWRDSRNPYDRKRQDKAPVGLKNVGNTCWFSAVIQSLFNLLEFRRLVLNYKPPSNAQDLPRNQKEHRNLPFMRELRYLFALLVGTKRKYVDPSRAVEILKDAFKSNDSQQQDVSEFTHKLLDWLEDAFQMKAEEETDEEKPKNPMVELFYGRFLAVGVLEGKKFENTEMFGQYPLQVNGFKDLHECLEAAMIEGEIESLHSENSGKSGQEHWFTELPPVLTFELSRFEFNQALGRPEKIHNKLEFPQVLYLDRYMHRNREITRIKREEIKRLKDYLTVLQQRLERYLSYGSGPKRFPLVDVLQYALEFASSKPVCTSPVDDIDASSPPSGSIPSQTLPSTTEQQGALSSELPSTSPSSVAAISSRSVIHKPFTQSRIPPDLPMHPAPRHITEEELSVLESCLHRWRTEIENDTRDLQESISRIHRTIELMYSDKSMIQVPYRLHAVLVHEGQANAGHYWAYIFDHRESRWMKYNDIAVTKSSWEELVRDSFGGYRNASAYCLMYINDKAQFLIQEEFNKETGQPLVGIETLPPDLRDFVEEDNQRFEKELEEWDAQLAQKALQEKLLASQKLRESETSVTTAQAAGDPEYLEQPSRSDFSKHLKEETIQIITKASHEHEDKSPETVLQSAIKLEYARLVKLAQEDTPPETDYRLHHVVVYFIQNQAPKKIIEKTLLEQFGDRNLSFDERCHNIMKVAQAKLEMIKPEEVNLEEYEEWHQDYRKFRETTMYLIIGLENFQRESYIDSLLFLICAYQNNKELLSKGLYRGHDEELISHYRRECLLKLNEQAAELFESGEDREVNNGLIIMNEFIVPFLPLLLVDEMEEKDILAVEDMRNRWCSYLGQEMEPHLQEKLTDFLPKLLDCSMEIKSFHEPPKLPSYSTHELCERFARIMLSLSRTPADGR
How it was run: as §1

USP28 = target: T3, USP28 (UniProt Q96RU2)
T3 sequence (whole entry): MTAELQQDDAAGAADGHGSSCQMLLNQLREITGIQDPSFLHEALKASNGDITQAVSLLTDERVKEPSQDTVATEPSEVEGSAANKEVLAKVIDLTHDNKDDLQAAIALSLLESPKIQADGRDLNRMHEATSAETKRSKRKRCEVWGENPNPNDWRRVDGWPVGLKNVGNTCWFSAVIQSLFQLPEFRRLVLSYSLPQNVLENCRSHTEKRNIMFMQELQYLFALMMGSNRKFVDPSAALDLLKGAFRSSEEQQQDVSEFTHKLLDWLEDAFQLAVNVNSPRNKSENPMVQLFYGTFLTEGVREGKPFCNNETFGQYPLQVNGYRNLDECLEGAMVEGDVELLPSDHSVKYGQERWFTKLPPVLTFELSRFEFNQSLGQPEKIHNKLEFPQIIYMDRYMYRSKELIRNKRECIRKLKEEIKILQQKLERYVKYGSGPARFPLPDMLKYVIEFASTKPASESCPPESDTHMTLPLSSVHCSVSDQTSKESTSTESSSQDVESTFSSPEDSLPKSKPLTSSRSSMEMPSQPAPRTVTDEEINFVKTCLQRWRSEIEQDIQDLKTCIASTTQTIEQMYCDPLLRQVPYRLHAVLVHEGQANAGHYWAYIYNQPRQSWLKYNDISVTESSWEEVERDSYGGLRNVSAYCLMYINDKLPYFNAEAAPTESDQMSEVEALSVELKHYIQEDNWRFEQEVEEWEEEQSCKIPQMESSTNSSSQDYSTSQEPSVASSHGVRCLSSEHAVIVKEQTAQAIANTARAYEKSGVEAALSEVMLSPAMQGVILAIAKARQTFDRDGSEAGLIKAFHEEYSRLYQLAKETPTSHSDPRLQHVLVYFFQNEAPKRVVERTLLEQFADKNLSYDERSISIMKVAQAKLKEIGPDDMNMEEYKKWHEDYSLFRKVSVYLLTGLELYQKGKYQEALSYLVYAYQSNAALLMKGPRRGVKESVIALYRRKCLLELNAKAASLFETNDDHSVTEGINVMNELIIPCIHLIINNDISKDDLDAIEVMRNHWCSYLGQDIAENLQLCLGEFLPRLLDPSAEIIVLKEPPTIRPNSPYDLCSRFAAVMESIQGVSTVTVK
How it was run: as §1

Measured: log2 ratio of Biotin-Ahx-Ub-VS probe labelling

USP24, sequence (Q9UPU5 whole entry): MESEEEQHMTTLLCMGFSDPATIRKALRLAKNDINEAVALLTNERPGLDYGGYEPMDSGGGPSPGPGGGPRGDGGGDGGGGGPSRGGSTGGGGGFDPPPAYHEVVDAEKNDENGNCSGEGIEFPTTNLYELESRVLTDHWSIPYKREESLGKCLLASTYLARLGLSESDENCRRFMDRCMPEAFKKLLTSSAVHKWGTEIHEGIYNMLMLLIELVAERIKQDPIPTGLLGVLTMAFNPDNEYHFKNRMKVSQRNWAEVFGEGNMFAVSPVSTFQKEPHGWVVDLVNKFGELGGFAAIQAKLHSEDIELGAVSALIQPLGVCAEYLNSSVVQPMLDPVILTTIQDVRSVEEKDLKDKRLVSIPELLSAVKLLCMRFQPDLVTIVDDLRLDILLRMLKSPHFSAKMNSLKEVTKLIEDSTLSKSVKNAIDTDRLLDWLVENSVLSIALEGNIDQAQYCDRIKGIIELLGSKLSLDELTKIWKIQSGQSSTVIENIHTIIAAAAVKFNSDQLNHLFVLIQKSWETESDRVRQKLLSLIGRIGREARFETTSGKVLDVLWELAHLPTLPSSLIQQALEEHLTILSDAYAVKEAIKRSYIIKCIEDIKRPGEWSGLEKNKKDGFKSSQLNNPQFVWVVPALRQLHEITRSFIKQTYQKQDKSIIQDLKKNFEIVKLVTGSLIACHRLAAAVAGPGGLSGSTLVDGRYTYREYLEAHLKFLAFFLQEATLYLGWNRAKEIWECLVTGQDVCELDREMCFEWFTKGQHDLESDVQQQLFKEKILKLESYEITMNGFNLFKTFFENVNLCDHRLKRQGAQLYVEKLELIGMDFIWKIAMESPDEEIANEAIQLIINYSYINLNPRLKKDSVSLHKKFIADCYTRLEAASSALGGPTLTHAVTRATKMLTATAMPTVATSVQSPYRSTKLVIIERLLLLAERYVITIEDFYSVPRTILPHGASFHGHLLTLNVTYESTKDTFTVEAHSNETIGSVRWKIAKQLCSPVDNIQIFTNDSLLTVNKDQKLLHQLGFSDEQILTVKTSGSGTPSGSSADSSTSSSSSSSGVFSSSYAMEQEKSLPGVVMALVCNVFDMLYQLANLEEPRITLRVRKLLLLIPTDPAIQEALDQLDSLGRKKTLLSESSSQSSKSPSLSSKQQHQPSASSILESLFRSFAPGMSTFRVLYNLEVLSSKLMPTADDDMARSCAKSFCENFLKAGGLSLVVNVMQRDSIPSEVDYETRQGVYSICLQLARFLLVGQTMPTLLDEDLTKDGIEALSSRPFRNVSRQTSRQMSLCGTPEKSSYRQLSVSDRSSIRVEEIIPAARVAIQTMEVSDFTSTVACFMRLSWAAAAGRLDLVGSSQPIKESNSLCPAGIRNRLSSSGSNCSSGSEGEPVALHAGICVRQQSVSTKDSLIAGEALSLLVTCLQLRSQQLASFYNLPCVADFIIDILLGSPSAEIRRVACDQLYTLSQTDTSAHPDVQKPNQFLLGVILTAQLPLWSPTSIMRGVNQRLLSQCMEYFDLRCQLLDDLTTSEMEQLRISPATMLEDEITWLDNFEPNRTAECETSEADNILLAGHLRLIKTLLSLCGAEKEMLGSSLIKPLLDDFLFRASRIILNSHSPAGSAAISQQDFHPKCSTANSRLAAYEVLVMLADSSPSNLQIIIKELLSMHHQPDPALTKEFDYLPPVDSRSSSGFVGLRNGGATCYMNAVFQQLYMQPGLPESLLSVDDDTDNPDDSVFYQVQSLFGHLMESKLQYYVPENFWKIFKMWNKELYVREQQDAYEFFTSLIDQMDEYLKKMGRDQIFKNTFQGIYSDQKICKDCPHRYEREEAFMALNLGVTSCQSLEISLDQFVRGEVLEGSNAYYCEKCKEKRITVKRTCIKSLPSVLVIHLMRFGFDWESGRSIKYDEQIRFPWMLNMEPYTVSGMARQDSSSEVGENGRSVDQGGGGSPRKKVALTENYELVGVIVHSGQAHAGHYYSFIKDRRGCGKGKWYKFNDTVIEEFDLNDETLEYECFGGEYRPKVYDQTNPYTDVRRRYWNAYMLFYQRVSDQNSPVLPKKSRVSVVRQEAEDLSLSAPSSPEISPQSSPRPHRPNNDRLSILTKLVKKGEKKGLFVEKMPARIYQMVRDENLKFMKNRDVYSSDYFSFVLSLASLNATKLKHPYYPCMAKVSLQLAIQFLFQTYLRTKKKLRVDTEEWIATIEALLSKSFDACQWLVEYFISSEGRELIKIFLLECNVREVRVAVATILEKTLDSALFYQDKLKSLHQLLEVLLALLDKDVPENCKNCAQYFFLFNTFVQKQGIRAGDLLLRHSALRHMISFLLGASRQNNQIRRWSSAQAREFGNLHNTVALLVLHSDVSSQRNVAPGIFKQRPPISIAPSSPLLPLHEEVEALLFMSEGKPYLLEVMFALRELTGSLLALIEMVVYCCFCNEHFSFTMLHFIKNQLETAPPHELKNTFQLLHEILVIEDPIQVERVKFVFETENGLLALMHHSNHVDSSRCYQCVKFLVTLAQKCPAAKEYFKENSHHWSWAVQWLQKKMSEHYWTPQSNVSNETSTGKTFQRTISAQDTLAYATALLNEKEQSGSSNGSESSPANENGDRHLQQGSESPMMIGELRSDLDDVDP

O=C(CCl)N(Cc1ccsc1)C1CC1
inactive: USP19 -0.0676 | USP24 -0.704 | USP25 -0.45 | USP28 -0.283
